{"source": "PubChem BioAssay AID841", "about": "(Emory University Molecular Libraries Screening Center, 2007)", "note": "Out of some 140,000 compounds screened, about 2,100 (1.5%) were called active. The sample holds actives, similar compounds and a random draw of the others, so the mix is not that of the screen. A number with no mark means an inactive call. Cut-off read from the data, not from the text of the source: active = protection mostly above about 24% (no sharp cut-off); inactive = mostly below about 26%."}
{"assay": "blockers of measles virus-induced cell death – single point, MLSMR library, absorbance, measles RdRp inhibitor project, primary screen (AID 841)", "conditions": "Measles virus-infected cells, CPE protection, at 4 µM, stronger effect = higher value"}
{"smiles": "Cc1c(C(=O)Nc2cccc(Cl)c2)cn2c(nc3ccccc32)c1C#N", "protection (pct of control)": "8.24%"}
{"smiles": "CCCCCCCCCOC1OC(CO)C(O)C(O)C1NC(C)=O", "note": "(stereo not drawn)", "protection (pct of control)": "19.9%"}
{"smiles": "OC(CN=c1sc2ccccc2n1CC(O)COc1ccccc1)COc1ccccc1", "note": "(stereo not drawn)", "protection (pct of control)": "44.8% (active)"}
{"smiles": "Cc1cccc(-n2c(SCC(N)=O)nc3c(c2=O)C2(CCCCC2)Cc2ccccc2-3)c1", "protection (pct of control)": "29.9% (active)"}
{"smiles": "COCCCNC(=S)NC(=O)c1ccccc1", "protection (pct of control)": "11.7%"}
{"smiles": "O=C(COC(=O)/C=C/c1nc2ccccc2s1)Nc1ccccc1Oc1ccccc1", "protection (pct of control)": "1.41%"}
{"smiles": "Cc1ccnc(N2CCC(C(=O)NC3CCCCCC3)CC2)n1", "protection (pct of control)": "6.88%"}
{"smiles": "CC(=O)N1C(C)c2ccccc2C(C)(C)CC12CCCCC2", "note": "(stereo not drawn)", "protection (pct of control)": "1.83%"}
{"smiles": "CS(=O)(=O)c1ccc2nc(NC(=O)C3CCCCC3)sc2c1", "protection (pct of control)": "38.1% (active)"}
{"smiles": "Cc1nn(C)cc1CNC(=O)Nc1ccc(Cl)cc1", "protection (pct of control)": "8.21%"}
{"smiles": "COc1ccc(NC(=O)Nc2ccc3nc(C)c(C)nc3c2)cc1", "protection (pct of control)": "2.45%"}
{"smiles": "COC(=O)C(C)Sc1nc2c(c(=O)n(C)c(=O)n2C)n1Cc1cccc(C)c1", "note": "(stereo not drawn)", "protection (pct of control)": "13.3%"}
{"smiles": "FC(F)(F)c1nnc2ccc(N3CCN(c4ccccc4)CC3)nn12", "protection (pct of control)": "1.66%"}
{"smiles": "CCOc1ccc(NC(=O)c2ccc(CSc3nnnn3C)cc2)cc1", "protection (pct of control)": "10.1%"}
{"smiles": "CC1=C(C(=O)Nc2cc(C)ccn2)C(c2cnn(C)c2)C2=C(CC(c3ccccc3)CC2=O)N1", "note": "(stereo not drawn)", "protection (pct of control)": "4.9%"}
{"smiles": "O=C(CN1C(=O)/C(=C\\c2ccccc2F)SC1=S)Nc1nc2ccccc2s1", "protection (pct of control)": "6.1%"}
{"smiles": "COc1cccc2c1OCC1COc3c(c(=O)n(C)c(=O)n3C)C21", "note": "(stereo not drawn)", "protection (pct of control)": "23.9%"}
{"smiles": "COc1ccccc1Nc1ncnc2c1oc1ccccc12", "protection (pct of control)": "44.3% (active)"}
{"smiles": "Oc1ccccc1/C=N/n1c(-c2cccs2)n[nH]c1=S", "protection (pct of control)": "36.6% (active)"}
{"smiles": "COc1cc(-c2cc(C(=O)OCC(=O)Nc3ccc4c(c3)OCO4)c3ccccc3n2)cc(OC)c1OC", "protection (pct of control)": "4.84%"}
{"smiles": "CC(=O)NNC1=Nc2ccccc2N(C)C(C)C1", "note": "(stereo not drawn)", "protection (pct of control)": "14.9%"}
{"smiles": "CCCCN=C(N)/C(C(=O)OCC)=C(\\O)c1ccc(OC)cc1", "protection (pct of control)": "6.3%"}
{"smiles": "Cc1nn(Cc2ccc(F)cc2)c(C)c1NC(=O)c1cccnc1Cl", "protection (pct of control)": "10.5%"}
{"smiles": "Cc1ccc(S(=O)(=O)N(NC2=NS(=O)(=O)c3ccccc32)C(=O)c2ccccc2)cc1", "protection (pct of control)": "7.51%"}
{"smiles": "CC(C)C(=O)Nc1ccc(C(=O)NNC(=O)c2cccs2)cc1", "protection (pct of control)": "6.3%"}
{"smiles": "CCCCOc1ccc(NC(=O)[C@@H]2CCCN2C(=O)C2CCN(S(=O)(=O)c3ccc(C)cc3)CC2)cc1", "protection (pct of control)": "12.8%"}
{"smiles": "COc1ccc(C)cc1NC(=O)CSc1ccc(Cl)cc1", "protection (pct of control)": "9.52%"}
{"smiles": "Cc1ccc(N2C(=O)C(NC(=O)c3c(F)cccc3F)(C(F)(F)F)C3=C2CC(C)(C)CC3=O)cc1", "note": "(stereo not drawn)", "protection (pct of control)": "5.53%"}
{"smiles": "COC(=O)c1sc(N)c(C(=O)OC)c1COC(=O)CNS(=O)(=O)c1ccc(C)cc1", "protection (pct of control)": "12.3%"}
{"smiles": "CN(C(=O)c1c(Cl)cnn1C)C12CC3CC(CC(C3)C1)C2", "protection (pct of control)": "6.9%"}
{"smiles": "Cc1cc(C)c(C2C3=C(Nc4c2c(C)nn4-c2ccccn2)c2ccccc2C3=O)c(C)c1", "note": "(stereo not drawn)", "protection (pct of control)": "7.66%"}
{"smiles": "CCc1ccc(Oc2coc3cc(OC(=O)c4cc5ccccc5oc4=O)ccc3c2=O)cc1", "protection (pct of control)": "5.53%"}
{"smiles": "COc1ccc(NC(=O)CN2C(=O)C(c3ccccc3)=NC23CCCCCC3)cc1OC", "protection (pct of control)": "12%"}
{"smiles": "CCCCOc1ccc(C(=O)NN2CCN(C)CC2)cc1", "protection (pct of control)": "24.4%"}
{"smiles": "Cc1cc(=O)n2nc(N3CCCC(C(=O)NCCC4=CCCCC4)C3)sc2n1", "note": "(stereo not drawn)", "protection (pct of control)": "38.4% (active)"}
{"smiles": "CCOC(=O)c1c(C)n(C)c2ccc(OC)c(NS(=O)(=O)CC)c12", "protection (pct of control)": "7.46%"}
{"smiles": "Cc1cc([N+](=O)[O-])c(-c2ccc(/C=N/n3cnnc3)o2)cc1Cl", "protection (pct of control)": "33.8%"}
{"smiles": "C/C(=N\\NC(=O)Cc1ccc(F)cc1)c1ccc(F)cc1", "protection (pct of control)": "16.1%"}
{"smiles": "Cc1ccccc1C(OCCN(C)C)C1CCCCC1", "note": "(stereo not drawn)", "protection (pct of control)": "53.1% (active)"}
{"smiles": "C=CCc1ccccc1OCC(=O)N/N=C/c1ccccc1OCC", "protection (pct of control)": "1.64%"}
{"smiles": "Cc1ccccc1CSc1nnc(Cn2c(=O)sc3ccccc32)n1C", "protection (pct of control)": "42.8% (active)"}
{"smiles": "COc1cc(/C=C(/NC(=O)c2ccc(Cl)cc2Cl)C(=O)O)cc(OC)c1OC", "protection (pct of control)": "8.92%"}
{"smiles": "COCCCNC(=S)NC(=O)c1ccc([N+](=O)[O-])cc1", "protection (pct of control)": "65.1% (active)"}
{"smiles": "COC(=O)c1sccc1NC(=O)c1csc2c1CCCC2", "protection (pct of control)": "9.63%"}
{"smiles": "O=C(CN1CCCCC1)N1c2ccccc2Sc2ccc(C(F)(F)F)cc21", "protection (pct of control)": "5.95%"}
{"smiles": "Nc1nc(NC(=O)/C=C/c2ccccc2)nn1-c1ccccc1", "protection (pct of control)": "3.85%"}
{"smiles": "Cc1cc([N+](=O)[O-])nn1CC(=O)Nc1ccc(Cc2ccncc2)cc1", "protection (pct of control)": "3.88%"}
{"smiles": "COc1cc(/C=N/O)ccc1OCc1ccc([N+](=O)[O-])cc1", "protection (pct of control)": "30%"}
